Laboratory results: PubChem BioAssay (NCATS)
Several values for one entry are separate records, joined by “and”; a condition that tells them apart may be missing. Equal values may be shown once. Inconclusive results are not listed. Activity calls are given as the source filed them. Unless noted, calls come from the whole dose curve; as a rule, active = well fitted curve in the direction sought with a large enough effect; inconclusive = small, poorly fitted or top-dose-only effect, or another doubt; inactive = no such curve, though single readings can be large; an effect the other way counts as inactive or inconclusive.

Assays:
[1] = Identifying Small Molecule Inhibitors of Pancreatic Cancer Stem Cells (A278, Adherent) (AID 1259361); note: nearly all actives have a fitted effect of over 35% in size
Procedure, shortened: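 Adherent (2D) versus sphere (3D) formats; spheres generated 14 d in SCM beforehand. Compound transferred by pin tool after 4 h, 48 h incubation, CellTiter-Glo endpoint.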

[2] = Identifying Small Molecule Inhibitors of Pancreatic Cancer Stem Cells (Panc1, Adherent) (AID 1259362); conditions: Potency: viability; note: potency is the fitted concentration of half-maximal effect
Procedure, shortened: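 Endpoint: ATP-based luminescence, 48 h drug exposure. Bortezomib at 9.2 uM final as full-kill control; DMSO vehicle as negative control; activity normalized between vehicle and cell-free wells.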

[3] = P-glycoprotein substrates identified in KB-3-1 adenocarcinoma cell line, qHTS therapeutic library screen (AID 1346986); note: nearly all actives have a fitted effect of over 60% in size;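 note: potency is the fitted concentration of half-maximal effect; potency is for cytotoxicity meaning loss of cell viability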
Procedure, shortened: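 Viability read by CellTiter-Glo after 72 h compound exposure in dose-response of KB-3-1 and KB-8-5-11 (P-gp-high) cells. Hits needed AC50 < 10 uM, >50% maximum response and curve class -1.1 to -2.4. Cherry-picks retested ± tariquidar, including pcDNA/MDR-19 HEK-293 pair.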

[4] = P-glycoprotein substrates identified in KB-8-5-11 adenocarcinoma cell line, qHTS therapeutic library screen (AID 1346987); note: nearly all actives have a fitted effect of over 65% in size; note: potency is the fitted concentration of half-maximal effect
Procedure, shortened: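 Luminescence from CellTiter-Glo, read 5 min after addition, quantified survival of KB-8-5-11 (P-gp-overexpressing) cells exposed to compounds for 72 h. AC50 was derived from concentration-response curves.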

[5] = qHTS of pediatric cancer cell lines to identify multiple opportunities for drug repurposing: Primary screen for TC32 cells (AID 1347089); note: nearly all actives have a fitted effect of over 60% in size; note: potency is the fitted concentration of half-maximal effect
Procedure, shortened: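 qHTS, TC32, 48 h drug treatment, CellTiter-Glo luminescence as a proxy for metabolically active cells; primary top concentration 46 µM (MIPE 11-pt, NPC 8-pt); confirmatory 11-pt.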

[6] = qHTS of pediatric cancer cell lines to identify multiple opportunities for drug repurposing: Primary screen for DAOY cells (AID 1347090); note: nearly all actives have a fitted effect of over 55% in size; note: potency is the fitted concentration of half-maximal effect
Procedure, shortened: (§1)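 Cell viability, CellTiter-Glo luminescence; 500-1,000 cells/well, 8- or 11-point titration, 48 h compound exposure at 37 degrees C, 5% CO2. Controls: DMSO neutral, bortezomib 2.3 µM final as positive.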

[7] = qHTS of pediatric cancer cell lines to identify multiple opportunities for drug repurposing: Primary screen for SJ-GBM2 cells (AID 1347091); note: potency is the fitted concentration of half-maximal effect
Procedure, shortened: as §1

[8] = qHTS of pediatric cancer cell lines to identify multiple opportunities for drug repurposing: Primary screen for A673 cells (AID 1347092); note: nearly all actives have a fitted effect of over 45% in size; note: potency is the fitted concentration of half-maximal effect
Procedure, shortened: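 Luminescence from CellTiter-Glo, taken after 15 min at room temperature, served as the proxy for metabolically active cells following 48 h treatment. Both potency and efficacy were taken from curves fitted to the titration data.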

[9] = qHTS of pediatric cancer cell lines to identify multiple opportunities for drug repurposing: Primary screen for SK-N-MC cells (AID 1347093); note: potency is the fitted concentration of half-maximal effect
Procedure, shortened: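 Metabolically active cells were quantified by ATP-dependent luminescence (CellTiter-Glo, 15 min at room temperature) following 48 h treatment. Cells had been plated at 500-1,000 per well and settled for 5 h beforehand.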

[10] = qHTS of pediatric cancer cell lines to identify multiple opportunities for drug repurposing: Primary screen for BT-37 cells (AID 1347094); note: potency is the fitted concentration of half-maximal effect
Procedure, shortened: (§2)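 CRCs from 8- or 11-point titrations (lowest final 0.59 nM NPC, 0.78 nM MIPE). Cell viability: CellTiter-Glo after 48 h incubation, 15 min room-temperature development, luminescence imaging.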

[11] = qHTS of pediatric cancer cell lines to identify multiple opportunities for drug repurposing: Primary screen for NB-EBc1 cells (AID 1347095); note: potency is the fitted concentration of half-maximal effect
Procedure, shortened: as §2

[12] = NS1 protein of Zika virus - qHTS assay to identify small molecule inhibitors in human HEK 293 cells (AID 1347053); note: nearly all actives have a fitted effect of over 55% in size; note: potency is the fitted concentration of half-maximal effect
Procedure, shortened: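 Compound-treated (1 h pre-infection) HEK 293 cells infected with ZIKV MR766, MOI = 0.5; after 24 h at 37 C, NS1 read by TR-FRET; data normalized to uninfected and infected controls.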

[13] = Identifying Small Molecule Inhibitors of Pancreatic Cancer Stem Cells (SN12C, Spheroid) (AID 1259360); conditions: Potency: SN12C spheroid viability
Procedure, shortened: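 Viability is scored by CellTiter-Glo luminescence 48 h after dosing, expressed as percent activity against vehicle and no-cell references. Spheroid formats rely on cells cultured 14 days in stem cell media beforehand.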

[14] = target: Atrial natriuretic peptide receptor 1 (Homo sapiens) (UniProt P16066); assay: Natriuretic polypeptide receptor (hNpr1) antagonism - Pilot screen (AID 1347049; calls by dose curve;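 note: HEK293 cells with hNpr1 and GloSensor cGMP luciferase stimulated by 0.1 nM hNppA; agonist-evoked cGMP luminescence read 20 min after hNppA addition; series mostly up to about 58 µM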)
Atrial natriuretic peptide receptor 1 (Homo sapiens), sequence (P16066 whole entry, looked up): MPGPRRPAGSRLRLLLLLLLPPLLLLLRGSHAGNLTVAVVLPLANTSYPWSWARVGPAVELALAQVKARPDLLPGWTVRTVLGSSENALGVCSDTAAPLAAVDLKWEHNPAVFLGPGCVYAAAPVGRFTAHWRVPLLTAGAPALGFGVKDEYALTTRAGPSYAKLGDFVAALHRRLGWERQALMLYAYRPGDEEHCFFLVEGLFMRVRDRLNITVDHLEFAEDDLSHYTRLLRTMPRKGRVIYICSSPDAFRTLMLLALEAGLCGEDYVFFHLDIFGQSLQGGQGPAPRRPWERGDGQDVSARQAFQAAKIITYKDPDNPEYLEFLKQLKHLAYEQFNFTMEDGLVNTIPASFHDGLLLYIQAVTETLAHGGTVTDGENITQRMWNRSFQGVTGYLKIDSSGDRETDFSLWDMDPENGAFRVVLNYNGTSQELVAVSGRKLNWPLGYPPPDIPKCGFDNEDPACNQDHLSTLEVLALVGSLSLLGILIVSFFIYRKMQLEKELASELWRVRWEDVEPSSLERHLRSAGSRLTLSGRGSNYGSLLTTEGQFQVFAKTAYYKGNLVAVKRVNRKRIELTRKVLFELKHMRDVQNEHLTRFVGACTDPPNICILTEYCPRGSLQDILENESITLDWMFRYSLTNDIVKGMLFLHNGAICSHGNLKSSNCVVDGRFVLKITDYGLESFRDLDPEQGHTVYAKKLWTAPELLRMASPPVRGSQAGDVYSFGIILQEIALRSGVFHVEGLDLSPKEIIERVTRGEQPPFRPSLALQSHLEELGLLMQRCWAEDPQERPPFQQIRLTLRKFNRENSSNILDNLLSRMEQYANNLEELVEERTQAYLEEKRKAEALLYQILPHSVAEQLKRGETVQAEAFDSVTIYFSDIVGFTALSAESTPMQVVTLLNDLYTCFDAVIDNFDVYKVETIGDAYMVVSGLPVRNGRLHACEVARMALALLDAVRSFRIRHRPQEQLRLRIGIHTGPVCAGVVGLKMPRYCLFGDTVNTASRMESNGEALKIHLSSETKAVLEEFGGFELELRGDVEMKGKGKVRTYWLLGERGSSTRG
Procedure, shortened: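 Receptor antagonism read as cGMP-dependent luminescence in hNpr1/pGS-40F HEK293 cells: pre-read after 30 min compound exposure, post-read 20 min after hNppA agonist at 0.1 nM final, all at room temperature, protected from light; A-71915 titration as control.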

[15] = target: Atrial natriuretic peptide receptor 2 (Homo sapiens) (UniProt P20594); assay: Natriuretic polypeptide receptor (hNpr2) antagonism - Pilot subtype selectivity assay (AID 1347050; calls by dose curve)
Atrial natriuretic peptide receptor 2 (Homo sapiens), sequence (P20594 whole entry, looked up): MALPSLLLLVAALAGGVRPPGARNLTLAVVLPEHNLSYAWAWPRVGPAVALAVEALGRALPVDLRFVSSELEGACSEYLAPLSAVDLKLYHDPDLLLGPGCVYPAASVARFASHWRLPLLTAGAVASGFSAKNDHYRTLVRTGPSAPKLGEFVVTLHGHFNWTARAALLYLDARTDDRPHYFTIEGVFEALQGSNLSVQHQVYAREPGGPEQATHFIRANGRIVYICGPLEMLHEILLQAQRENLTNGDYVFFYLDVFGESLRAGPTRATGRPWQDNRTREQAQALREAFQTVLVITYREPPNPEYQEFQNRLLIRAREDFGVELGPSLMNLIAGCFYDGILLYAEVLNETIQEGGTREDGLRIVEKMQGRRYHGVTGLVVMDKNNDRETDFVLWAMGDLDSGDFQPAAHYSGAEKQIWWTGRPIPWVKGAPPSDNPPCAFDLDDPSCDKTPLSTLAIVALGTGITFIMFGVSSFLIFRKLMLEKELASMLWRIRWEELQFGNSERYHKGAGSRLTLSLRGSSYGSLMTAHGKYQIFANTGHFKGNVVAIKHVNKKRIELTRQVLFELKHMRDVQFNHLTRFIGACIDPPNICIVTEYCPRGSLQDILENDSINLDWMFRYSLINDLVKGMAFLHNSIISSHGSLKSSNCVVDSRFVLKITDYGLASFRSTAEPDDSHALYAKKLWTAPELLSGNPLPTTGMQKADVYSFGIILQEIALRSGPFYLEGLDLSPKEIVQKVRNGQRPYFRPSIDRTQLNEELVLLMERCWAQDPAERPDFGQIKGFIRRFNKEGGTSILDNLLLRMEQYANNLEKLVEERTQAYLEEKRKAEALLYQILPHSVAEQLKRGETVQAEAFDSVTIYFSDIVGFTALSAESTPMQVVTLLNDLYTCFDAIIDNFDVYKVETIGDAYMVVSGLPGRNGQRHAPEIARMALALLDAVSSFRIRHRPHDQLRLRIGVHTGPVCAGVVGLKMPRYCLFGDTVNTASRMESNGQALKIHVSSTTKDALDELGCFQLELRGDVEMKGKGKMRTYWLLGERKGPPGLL
Procedure, shortened: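 Antagonist mode: compounds (LOPAC1280, seven 1:5 dilutions) added 30 min before 1 nM hNppC stimulation of hNpr2-HEK293 cGMP-sensor cells; luminescence read before and 20 min after agonist at ambient temperature.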

With `O=C(NCCCNc1nc(Nc2cccc(NC(=O)N3CCCC3)c2)ncc1I)c1cccs1` the IC50 (viability decrease) [1] was 6.62 µM (active) and 14.8 µM (active), the Potency [2] was 11.8 µM (active) and 16.6 µM (active) and the Potency [3] was 11.6 µM (active). For the same compound, the Potency [4] was 16.6 µM (active), the Potency [5] was 2.62 µM (active) and the Potency [6] was 14.8 µM (active). For the same compound, the Potency [7] was 2.96 µM (active), the Potency [8] was 7.43 µM (active) and the Potency [9] was 1.32 µM (active). The Potency [10] was 24.3 µM (active) and the Potency [11] was 23.5 µM (active).

In the case of `CC(C)[C@H](C(=O)Nc1ccc(C(=O)NO)cc1)c1ccccc1`, the Potency [2] is reported as 418 nM (active), the Potency [4] is reported as 1.48 µM (active) and the Potency [5] is reported as 3.3 µM (active). The Potency [6] was 1.87 µM (active), the Potency [7] was 0.59 µM (active) and the Potency [8] was 1.18 µM (active). The Potency [10] was 2.17 µM (active) and the Potency [11] was 0.526 µM (active).

With `CS(=O)(=O)N1CCN(Cc2cc3nc(-c4cccc5[nH]ncc45)nc(N4CCOCC4)c3s2)CC1` the IC50 (viability decrease) [1] was 0.372 µM (active), the Potency [2] was 590 nM (active) and the Potency [4] was 2.91 µM (active). The Potency [12] was 4.69 µM (active), the Potency [5] was 0.829 µM (active) and the Potency [7] was 0.372 µM (active). The Potency [8] was 4.69 µM (active), the Potency [9] was 0.0418 µM (active) and the Potency [10] was 6.85 µM (active).

For `CCCCc1nc2cc(C=CC(=O)NO)ccc2n1CCN(CC)CC`, the IC50 (viability decrease) [1] was 1.18 µM (active), the Potency [4] was 7.43 µM (active) and the Potency [12] was “inactive”. The Potency [5] was 5.87 µM (active), the Potency [6] was 3.72 µM (active) and the Potency [7] was 0.469 µM (active). For the same compound, the Potency [8] was 0.118 µM (active), the Potency [9] was 0.0296 µM (active) and the Potency [10] was 0.0485 µM (active). The Potency [11] was 0.59 µM (active).

For `C[C@@H](Oc1cc(-n2cnc3ccc(CN4CCN(C)CC4)cc32)sc1C(N)=O)c1ccccc1C(F)(F)F`, the Potency [2] was 3.7 nM (active), the Potency [4] was 0.118 µM (active) and the Potency [12] was 0.059 µM (active). For the same compound, the Potency [5] was 0.294 µM (active), the Potency [7] was 0.0296 µM (active) and the Potency [8] was 0.0743 µM (active). The Potency [9] was 0.105 µM (active), the Potency [10] was 0.153 µM (active) and the Potency [11] was 0.0469 µM (active).

In the case of `CN(C)CCCN=c1c2ccccc2n(C)c2[nH]c(=O)n(C)c(=O)c12`, the Potency [13] is reported as “inactive”, the Potency [6] is reported as 23.5 µM (active) and the Potency [7] is reported as 1.87 µM (active). The Potency [8] was 2.96 µM (active) and the Potency [11] was 0.743 µM (active).

With `CC[C@H](CO)Nc1nc(NCc2ccccc2)c2ncn(C(C)C)c2n1` the IC50 (viability decrease) [1] was 18.7 µM (active), the Potency [4] was 18.7 µM (active) and the Potency [14] was “inactive”. For the same compound, the outcome [15] was “inactive”, the Potency [12] was “inactive” and the Potency [5] was “inactive”. The Potency [6] was 23.5 µM (active), the Potency [7] was 16.6 µM (active) and the Potency [8] was 18.7 µM (active). For the same compound, the Potency [10] was 27.3 µM (active).

For `Clc1cccc(-c2nnnn2Cc2cccnc2)c1Cl`, the Potency [3] was “inactive”, the Potency [4] was “inactive” and the Potency [12] was “inactive”. The Potency [5] was “inactive”, the Potency [6] was “inactive” and the Potency [7] was “inactive”. For the same compound, the Potency [8] was “inactive” and the Potency [10] was “inactive”.

With `COc1cc(=C2C=c3ccccc3=N2)[nH]c1=Cc1[nH]c(C)cc1C` the IC50 (viability decrease) [1] was 14.8 µM (active), the Potency [4] was 2.96 µM (active) and the Potency [5] was “inactive”. For the same compound, the Potency [6] was 14.8 µM (active), the Potency [7] was 1.18 µM (active) and the Potency [8] was 4.69 µM (active). For the same compound, the Potency [9] was 3.72 µM (active), the Potency [10] was 7.69 µM (active) and the Potency [11] was 0.743 µM (active).

With `CCC[C@H](NC(=O)C(C#N)=Cc1cccc(Br)n1)c1ccccc1` the IC50 (viability decrease) [1] was 26.4 µM (active), the Potency [2] was 20900 nM (active) and the Potency [4] was 18.7 µM (active). For the same compound, the Potency [12] was 14.8 µM (active), the Potency [6] was 14.8 µM (active) and the Potency [7] was 8.33 µM (active). For the same compound, the Potency [8] was 9.35 µM (active), the Potency [9] was 18.7 µM (active) and the Potency [11] was 8.33 µM (active).

In the case of `Nc1nccc(Oc2ccc(NC(=O)c3c[nH]cc(-c4ccc(F)cc4)c3=O)cc2F)c1Cl`, the Potency [2] is reported as “inactive”, the Potency [4] is reported as 23.5 µM (active) and 16.4 µM (active) and the Potency [12] is reported as “inactive”. For the same compound, the Potency [6] was 14.8 µM (active), the Potency [7] was 0.132 µM (active) and the Potency [8] was 5.9 µM (active). The Potency [9] was 2.35 µM (active) and the Potency [11] was 1.05 µM (active).

In the case of `CC[C@@H]1C(=O)N(C)c2cnc(Nc3ccc(C(=O)NC4CCC(N5CCN(CC6CC6)CC5)CC4)cc3OC)nc2N1C(C)C` (some centres not stated), the IC50 (viability decrease) [1] is reported as 0.0209 µM (active), the Potency [2] is reported as 10.5 nM (active) and the Potency [4] is reported as 372 nM (active) and 326 nM (active) and 231 nM (active). For the same compound, the Potency [12] was 0.105 µM (active), the Potency [5] was 0.37 µM (active) and the Potency [6] was 0.0743 µM (active). The Potency [7] was 0.0743 µM (active), the Potency [8] was 0.0935 µM (active) and the Potency [9] was 0.148 µM (active). The Potency [10] was 2.43 µM (active).

For `CCCCCCCCCC(=O)N[C@@H](Cc1c[nH]c2ccccc12)C(=O)N[C@H](CC(N)=O)C(=O)N[C@@H](CC(=O)O)C(=O)N[C@@H]1C(=O)NCC(=O)N[C@@H](CCCN)C(=O)N[C@@H](CC(=O)O)C(=O)N[C@H](C)C(=O)N[C@@H](CC(=O)O)C(=O)NCC(=O)N[C@H](CO)C(=O)N[C@@H]([C@@H](C)CC(=O)O)C(=O)N[C@@H](CC(=O)c2ccccc2N)C(=O)O[C@@H]1C`, the Potency [3] was “inactive”, the Potency [4] was “inactive” and the Potency [12] was “inactive”. The Potency [5] was “inactive”, the Potency [6] was “inactive” and the Potency [7] was “inactive”. For the same compound, the Potency [8] was “inactive”, the Potency [9] was “inactive” and the Potency [10] was “inactive”. For the same compound, the Potency [11] was “inactive”.

In the case of `C#Cc1cccc(Nc2ncnc3cc(OC)c(OCCCCCCC(=O)NO)cc23)c1`, the IC50 (viability decrease) [1] is reported as 1.18 µM (active), the Potency [4] is reported as 10.5 µM (active) and 14.6 µM (active) and the Potency [12] is reported as “inactive”. The Potency [5] was 5.23 µM (active), the Potency [6] was 0.059 µM (active) and the Potency [7] was 0.118 µM (active). For the same compound, the Potency [8] was 0.0093 µM (active), the Potency [9] was 0.0118 µM (active) and the Potency [10] was 0.611 µM (active).

In the case of `Cc1ccc(C(N)=O)cc1Nc1nccc(-c2cn(C(C)C)c3cnccc23)n1`, the IC50 (viability decrease) [1] is reported as 8.33 µM (active), the Potency [4] is reported as 20.6 µM (active) and the Potency [6] is reported as 11.8 µM (active). The Potency [7] was 7.43 µM (active), the Potency [8] was 3.72 µM (active) and the Potency [9] was 5.9 µM (active). The Potency [10] was 9.68 µM (active).
